Results filed as inconclusive are left out. Activity calls are given as the source filed them. Unless noted, calls follow the shape of the dose curve; as a rule, active = well fitted curve in the direction sought with a large enough effect in the repeat runs; inconclusive = weak or mixed curves; inactive = no such curve, though single readings can be large; an effect the other way counts as inactive or inconclusive.
Legend:
[1] = qHTS RealTime-Glo MT Cell Viability Assay in HEK293 cells - 0 hour (AID 1224880); also: top concentration of the series differs between compounds; nearly all actives have a fitted effect of over 45% in size
How it was run: (§1)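 Cells were seeded together with NanoLuc luciferase and a prosubstrate that viable cells reduce to a luciferase substrate. After a 5 h incubation at 37 C/5% CO2, compounds were added and luminescence was measured repeatedly during 40 h of treatment.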

[2] = A CellTox Green Cytotoxicity Assay to monitor cytotoxicity in HEK293 cells - 32 hour (AID 1224881); also: nearly all actives have a fitted effect of over 40% in size
How it was run: (§2)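 Nonlytic real-time cytotoxicity: HEK293 + CellTox Green reagent plated, 5 h preincubation, pintool compound addition (23 nL in DMSO), 37 C for 40 h, fluorescence measured at successive time points.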

[3] = A CellTox Green Cytotoxicity Assay to monitor cytotoxicity in HepG2 cells - 0 hour (AID 1224882); also: nearly all actives have a fitted effect of over 35% in size
How it was run: (§3)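 Read-out is fluorescence of a cyanine dye excluded from live cells that stains DNA of dead HepG2 cells, with signal proportional to cytotoxicity. Plates were read at 0, 8, 16, 24, 32 and 40 h after compound addition.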

[4] = A CellTox Green Cytotoxicity Assay to monitor cytotoxicity in HepG2 cells - 32 hour (AID 1224883); also: nearly all actives have a fitted effect of over 50% in size
How it was run: as §3

[5] = A CellTox Green Cytotoxicity Assay to monitor cytotoxicity in HEK293 cells - 8 hour (AID 1224884); also: nearly all actives have a fitted effect of over 35% in size
How it was run: as §2

[6] = qHTS RealTime-Glo MT Cell Viability Assay in HepG2 cells - 16 hour (AID 1224885); also: nearly all actives have a fitted effect of over 50% in size
How it was run: (§4)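 Real-time, nonlytic viability: 600 HepG2 cells/well mixed with NanoLuc enzyme plus prosubstrate; 5 h settle, compound (DMSO) added by pintool; luminescence monitored over 40 h at 37 C.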

[7] = qHTS RealTime-Glo MT Cell Viability Assay in HEK293 cells - 24 hour (AID 1224886); also: top concentration of the series differs between compounds; nearly all actives have a fitted effect of over 50% in size
How it was run: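 Cells + reagent dispensed (600 cells/well, HEK293) → 5 h at 37 C/5% CO2 → 23 nL compound in DMSO pinned → 40 h at 37 C → luminescence read at 0, 8, 16, 24, 32, 40 h.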

[8] = qHTS RealTime-Glo MT Cell Viability Assay in HEK293 cells - 8 hour (AID 1224887); also: top concentration of the series differs between compounds; nearly all actives have a fitted effect of over 50% in size
How it was run: as §1

[9] = A CellTox Green Cytotoxicity Assay to monitor cytotoxicity in HEK293 cells - 16 hour (AID 1224888); also: nearly all actives have a fitted effect of over 35% in size
How it was run: as §2

[10] = qHTS RealTime-Glo MT Cell Viability Assay in HepG2 cells - 0 hour (AID 1224889); also: nearly all actives have a fitted effect of over 50% in size
How it was run: as §4

[11] = A CellTox Green Cytotoxicity Assay to monitor cytotoxicity in HepG2 cells - 8 hour (AID 1224890); also: nearly all actives have a fitted effect of over 45% in size
How it was run: as §3

[12] = qHTS assay to identify small molecule antagonists of the estrogen receptor alpha (ER-alpha) signaling pathway using the BG1 cell line in the presence of 0.1 nM 17-beta-estradiol - cell viability counter screen (AID 1259241); also: nearly all actives have a fitted effect of over 40% in size
How it was run: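 Cytotoxicity counter-screen: live-cell protease activity measured by fluorescence (30 min reagent step) in the same wells. Cells were VM7Luc4E2 with endogenous ER-alpha and ERE-driven luciferase, treated 22 hr at 37C alongside 0.1 nM 17beta-estradiol final.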

[13] = qHTS assay to identify small molecule antagonists of the androgen receptor (AR) signaling pathway using the MDA cell line in the presence of 0.5 nM R1881 - cell viability counter screen (AID 1259242); also: nearly all actives have a fitted effect of over 45% in size
How it was run: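 Counter screen for cytotoxicity run in the same wells as the AR antagonist reporter screen: MDA-kb2 cells were treated 16 hr with test compounds and 0.5 nM R1881, then live-cell protease activity was measured by fluorescence.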

[14] = target: Estrogen receptor (Homo sapiens) (UniProt P03372); assay: qHTS assay to identify small molecule antagonists of the estrogen receptor alpha (ER-alpha) signaling pathway using the BG1 cell line in the presence of 0.1 nM 17-beta-estradiol (AID 1259244); also: nearly all actives have a fitted effect of over 50% in size
How it was run: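 Cells: VM7Luc4E2, endogenous ER-alpha, 4x ERE-luc stable. Pre-culture 5 d, phenol red-free, charcoal-stripped FBS. Plated 24 h, compound + E2 0.1 nM final, 22 h 37C/5% CO2. Readout ONE-Glo luminescence.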

[15] = qHTS assay to identify small molecule phospholipidosis (PLD) inducers (AID 1259344; active = well fitted curve in the direction sought with a large enough effect; an effect the other way counts as inactive or inconclusive)
How it was run: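 Phospholipidosis is scored by imaging LipidTOX-stained pits in HepG2 cells exposed to compound for 24 h at 37 C; pit counts and integrated intensities per well and per cell serve as outputs.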

[16] = qHTS assay to identify small molecule HDAC inhibitors (AID 1259364); also: top concentration of the series differs between compounds; nearly all actives have a fitted effect of over 45% in size
How it was run: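 Luminescence from a cell-permeant luminogenic class I/II HDAC substrate reports endogenous deacetylase activity in intact HCT-116 cells treated with compounds for 2 h.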

[17] = qHTS assay to identify small molecule HDAC inhibitors - cell viability counter screen (AID 1259365)
How it was run: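 CellTiter-Glo luminescence (30 min, room temperature) reported viability after a 2 h compound exposure at 37 C. Cells: wild-type HCT-116, 1,500 per well, seeded the night before.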

[18] = qHTS assay to identify small molecule agonists of the sonic hedgehog signaling (Shh) pathway - cell viability counter screen (AID 1259366); also: nearly all actives have a fitted effect of over 50% in size
How it was run: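 Cytotoxicity counter screen: CellTiter-Fluor reagent added after 23 h compound exposure, then 1 h at 37C and fluorescence read. Cells were 3T3 Gli1-Luc, seeded 2,000 per well and dosed 4 h post-plating.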

[19] = qHTS assay to identify small molecule antagonists of the sonic hedgehog signaling (Shh) pathway - cell viability counter screen (AID 1259367); also: nearly all actives have a fitted effect of over 55% in size
How it was run: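 Cells: 3T3 Gli1-Luc, 2,000/well, 4 hr pre-incubation. Compounds in DMSO, then conditioned medium. Incubation 24 hr, 37C, 5% CO2. CellTiter-Fluor at 23 hr, 1 hr, fluorescence.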

[20] = target: Androgen receptor (Homo sapiens) (UniProt P10275); assay: qHTS assay to identify small molecule antagonists of the androgen receptor (AR) signaling pathway using the MDA cell line in the presence of 0.5 nM R1881 (AID 1259243); also: nearly all actives have a fitted effect of over 50% in size
How it was run: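 Luciferase luminescence is the read-out: compounds are tested for suppressing 0.5 nM R1881-driven MMTV reporter activity in MDA-kb2 cells after 16 hr at 37C.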
% is scaled to controls: 0 for no effect and ±100 for the full control effect.

Estrogen receptor (Homo sapiens), sequence (P03372 whole entry, looked up): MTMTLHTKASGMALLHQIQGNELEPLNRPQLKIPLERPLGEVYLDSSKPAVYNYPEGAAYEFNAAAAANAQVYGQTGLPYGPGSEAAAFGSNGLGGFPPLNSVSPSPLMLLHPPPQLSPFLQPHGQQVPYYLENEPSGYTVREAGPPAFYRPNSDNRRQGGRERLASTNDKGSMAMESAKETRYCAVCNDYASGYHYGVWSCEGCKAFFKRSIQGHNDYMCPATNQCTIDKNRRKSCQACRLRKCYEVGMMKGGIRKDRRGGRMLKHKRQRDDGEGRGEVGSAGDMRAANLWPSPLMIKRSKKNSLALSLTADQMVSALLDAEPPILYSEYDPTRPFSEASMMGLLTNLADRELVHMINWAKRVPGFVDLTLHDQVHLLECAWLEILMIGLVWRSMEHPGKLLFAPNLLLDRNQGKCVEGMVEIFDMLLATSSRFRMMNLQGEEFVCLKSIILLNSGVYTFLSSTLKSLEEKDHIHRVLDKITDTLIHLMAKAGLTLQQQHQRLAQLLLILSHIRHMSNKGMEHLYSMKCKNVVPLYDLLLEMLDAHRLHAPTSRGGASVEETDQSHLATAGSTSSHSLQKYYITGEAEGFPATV
Androgen receptor (Homo sapiens), sequence (P10275 whole entry, looked up): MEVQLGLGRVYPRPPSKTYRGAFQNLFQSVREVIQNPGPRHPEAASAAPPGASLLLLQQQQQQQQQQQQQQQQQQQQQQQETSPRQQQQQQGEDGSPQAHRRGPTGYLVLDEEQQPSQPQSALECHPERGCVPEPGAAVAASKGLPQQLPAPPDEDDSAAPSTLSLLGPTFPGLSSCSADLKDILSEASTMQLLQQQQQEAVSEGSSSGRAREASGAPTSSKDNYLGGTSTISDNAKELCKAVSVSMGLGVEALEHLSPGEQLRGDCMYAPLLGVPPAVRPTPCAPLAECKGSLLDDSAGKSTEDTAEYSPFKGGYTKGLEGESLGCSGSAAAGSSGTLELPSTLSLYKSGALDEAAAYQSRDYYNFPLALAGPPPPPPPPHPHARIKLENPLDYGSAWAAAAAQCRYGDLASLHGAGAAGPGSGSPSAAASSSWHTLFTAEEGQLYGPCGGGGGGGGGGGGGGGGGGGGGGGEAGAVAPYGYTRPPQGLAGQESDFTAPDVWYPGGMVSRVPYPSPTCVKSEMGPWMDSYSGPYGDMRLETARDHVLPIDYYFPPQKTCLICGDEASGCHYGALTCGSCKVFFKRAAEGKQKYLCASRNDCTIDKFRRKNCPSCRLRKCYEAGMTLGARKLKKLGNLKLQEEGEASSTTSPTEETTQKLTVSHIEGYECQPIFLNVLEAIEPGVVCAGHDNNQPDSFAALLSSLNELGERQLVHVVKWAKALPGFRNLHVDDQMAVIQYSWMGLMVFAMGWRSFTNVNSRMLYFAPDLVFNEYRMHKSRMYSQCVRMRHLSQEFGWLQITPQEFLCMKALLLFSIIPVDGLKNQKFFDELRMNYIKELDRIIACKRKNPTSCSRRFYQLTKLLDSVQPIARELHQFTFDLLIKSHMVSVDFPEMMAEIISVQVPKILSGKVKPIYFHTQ

Cc1c(NC(C)C)c(=O)n(-c2ccccc2)n1C
inactive: Potency [1] | Potency [2] | Potency [3] | Potency [4] | Potency [5] | Potency [6] | Potency [7] | Potency [8] | Potency [9] | Potency [10] | Potency [11] | outcome [12] | Potency [13] | outcome [14] | Potency [15] | Potency [16] | outcome [17] | Potency [18] | Potency [19]

NC(=O)c1ccc([N+](=O)[O-])cc1
inactive: Potency [1] | Potency [2] | Potency [3] | Potency [4] | Potency [5] | Potency [6] | Potency [7] | Potency [8] | Potency [9] | Potency [10] | Potency [11] | outcome [12] | Potency [13] | Potency [16] | outcome [17] | Potency [18] | Potency [19]

Cc1c(O)cccc1O
inactive: Potency [1] | Potency [2] | Potency [3] | Potency [4] | Potency [5] | Potency [6] | Potency [7] | Potency [8] | Potency [9] | Potency [10] | Potency [11] | outcome [12] | Potency [13] | outcome [14] | Potency [16] | outcome [17] | Potency [18] | Potency [19]

O=c1cc(CO)occ1O
inactive: Potency [1] | Potency [2] | Potency [3] | Potency [4] | Potency [5] | Potency [6] | Potency [7] | Potency [8] | Potency [9] | Potency [10] | Potency [11] | outcome [12] | Potency [13] | outcome [14] | Potency [15] | Potency [16] | outcome [17] | Potency [18] | Potency [19]

CCN1CCC[C@H]1CNC(=O)c1cc(S(N)(=O)=O)ccc1OC
inactive: Potency [1] | Potency [2] | Potency [3] | Potency [4] | Potency [5] | Potency [6] | Potency [7] | Potency [8] | Potency [9] | Potency [10] | Potency [11] | outcome [12] | Potency [13] | Potency [20] | Potency [15] | Potency [16] | outcome [17] | Potency [18] | Potency [19]

COc1ccccc1OCC(O)CN1CCN(CC(=O)Nc2c(C)cccc2C)CC1 (stereo not given)
inactive: Potency [1] | Potency [2] | Potency [3] | Potency [4] | Potency [5] | Potency [6] | Potency [7] | Potency [8] | Potency [9] | Potency [10] | Potency [11] | outcome [12] | Potency [13] | outcome [14] | Potency [16] | outcome [17] | Potency [18] | Potency [19]

CCC(C)C1CCCCC1=O (stereo not given)
inactive: Potency [1] | Potency [2] | Potency [3] | Potency [4] | Potency [5] | Potency [6] | Potency [7] | Potency [8] | Potency [9] | Potency [10] | Potency [11] | outcome [12] | Potency [13] | outcome [14] | Potency [16] | outcome [17] | Potency [18] | Potency [19]

CCCCCOC(=O)CCCCC
inactive: Potency [1] | Potency [2] | Potency [3] | Potency [4] | Potency [5] | Potency [6] | Potency [7] | Potency [8] | Potency [9] | Potency [10] | Potency [11] | outcome [12] | Potency [13] | outcome [14] | Potency [16] | outcome [17] | Potency [18] | Potency [19]

C[C@](N)(Cc1ccc(O)cc1)C(=O)O
inactive: activity change, negative = cytotoxicity [1] 0.416% [at 6.97 µM] | cytotoxicity increase [2] 3.03% [at 6.97 µM] | cytotoxicity [3] 0.583% [at 6.97 µM] | cytotoxicity increase [4] -6.04% [at 6.97 µM] | cytotoxicity increase [5] 2.1% [at 6.97 µM] | activity change, negative = cytotoxic [6] -0.0046% [at 6.97 µM] | activity change, negative = cytotoxicity [7] 0.918% [at 6.97 µM] | activity change, negative = cytotoxicity [8] 3.77% [at 6.97 µM] | activity change [9] 4.06% [at 6.97 µM, hits give high values] | activity change, negative = cytotoxicity [10] -5.13% [at 6.97 µM] | cytotoxicity increase [11] -1.36% [at 6.97 µM] | activity change, negative = cytotoxicity [12] 0.275% [at 8.39 µM] | viability change, negative = cytotoxic [13] 2.64% [at 8.39 µM] | activity change, negative = inhibition [14] -5.6% [at 8.39 µM] | Potency [15] | activity change, negative = inhibition [16] -0.294% [at 8.39 µM] | activity change, negative = cytotoxicity [17] -1.98% [at 8.39 µM] | viability change, negative = cytotoxic [18] 4.48% [at 8.39 µM] | viability change, negative = cytotoxic [19] 4.1% [at 8.39 µM]

CCOC(=O)c1c(C)n(C)c2ccc(O)cc12
inactive: Potency [1] | Potency [2] | Potency [3] | Potency [4] | Potency [5] | Potency [6] | Potency [7] | Potency [8] | Potency [9] | Potency [10] | Potency [11] | outcome [12] | Potency [13] | Potency [20] | Potency [16] | outcome [17] | Potency [18] | Potency [19]

CCO/C([O-])=N/c1c[n+](N2CCOCC2)no1
inactive: Potency [1] | Potency [2] | Potency [3] | Potency [4] | Potency [5] | Potency [6] | Potency [7] | Potency [8] | Potency [9] | Potency [10] | Potency [11] | outcome [12] | Potency [13] | outcome [14] | Potency [15] | Potency [16] | outcome [17] | Potency [18] | Potency [19]

NC(=O)c1ccc(N)cc1
inactive: Potency [1] | Potency [2] | Potency [3] | Potency [4] | Potency [5] | Potency [6] | Potency [7] | Potency [8] | Potency [9] | Potency [10] | Potency [11] | outcome [12] | Potency [13] | outcome [14] | Potency [16] | outcome [17] | Potency [18] | Potency [19]
